Inconclusive results are not listed. Calls of active or inactive are those of the source. The call rests on the fitted dose curve; in most records, active means well fitted curve in the direction sought with a large enough effect in the signal ratio; inconclusive means small, poorly fitted or top-dose-only effect, or effect the other way, or a change in a side signal; inactive means no such curve, though single readings can be large or run the other way; the % refers to the signal ratio.
target: Lutropin-choriogonadotropic hormone receptor (Homo sapiens) (UniProt P22888); experiment: Counterscreen for Agonists of Thyroid Stimulating Hormone Receptor: HTRF Activity in a Luteinizing Hormone Receptor Cell Line; conditions: HEK293-LHR cells, cAMP HTRF ratio, 30 min; series mostly up to 91.7 µM
Sequence (P22888 whole entry, looked up): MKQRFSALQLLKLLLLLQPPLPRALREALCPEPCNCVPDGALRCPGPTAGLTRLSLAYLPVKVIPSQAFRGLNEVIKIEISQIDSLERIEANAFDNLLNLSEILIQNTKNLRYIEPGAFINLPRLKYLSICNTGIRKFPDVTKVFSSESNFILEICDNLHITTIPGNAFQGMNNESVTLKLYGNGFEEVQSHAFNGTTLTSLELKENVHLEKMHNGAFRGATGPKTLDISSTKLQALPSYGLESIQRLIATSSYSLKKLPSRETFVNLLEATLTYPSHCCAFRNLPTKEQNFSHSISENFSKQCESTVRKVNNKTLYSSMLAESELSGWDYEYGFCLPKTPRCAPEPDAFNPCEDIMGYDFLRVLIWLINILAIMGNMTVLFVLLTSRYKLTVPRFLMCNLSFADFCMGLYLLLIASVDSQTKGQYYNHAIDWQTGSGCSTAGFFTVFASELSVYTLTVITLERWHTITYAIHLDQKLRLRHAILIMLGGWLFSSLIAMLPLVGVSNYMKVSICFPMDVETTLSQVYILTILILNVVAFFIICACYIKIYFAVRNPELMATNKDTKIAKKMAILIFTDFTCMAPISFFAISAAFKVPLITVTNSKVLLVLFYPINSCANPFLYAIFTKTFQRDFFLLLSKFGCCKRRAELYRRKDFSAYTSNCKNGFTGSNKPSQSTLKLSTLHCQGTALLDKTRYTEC
Description: NIH Chemical Genomics Center [NCGC] NIH Molecular Libraries Screening Centers Network [MLSCN] MLSCN Grant: 1 X01 MH080680-01 PI Name: Dr. Marvin Gershengorn, NIH NCGC Assay Overview: Confirmation of Thyroid Stimulating Hormone Receptor Agonists TSH is an alpha/beta heterodimeric glycoprotein hormone secreted from the anterior pituitary gland which belongs to the glycoprotein hormone family. The actions of TSH are mediated by a seven-transmembrane receptor, which upon TSH binding couples preferentially to the G-alpha (s) protein (Gs), resulting in activation of adenylate cyclase and increase in cyclic adenosine 3', 5' monophosphate (cAMP). The TSH receptor (THSR) is mainly expressed in thyroid follicular cells and regulates their growth and function. Recombinant TSH is used to activate TSHR in patients with thyroid cancer receiving thyroid hormone suppression therapy and to screen for residual tumor after surgery, but it is expensive and must be administered intramuscularly. An orally active small molecule TSHR agonist would serve as an invaluable research tool for studying TSHR pharmacology and physiology, and would have multiple advantages in therapeutic settings. However, no selective small molecule agonist of the TSH receptor exists, and no small molecule screen for TSHR agonists has ever been reported. In order to confirm specificity of the compounds to the TSHR, a confirmatory assay was conducted on a similar family member, the Luteinizing Hormone (LH) receptor, transfected into a HEK 293 cell line, using an orthogonal detection technology to measure cAMP stimulation: antibody-based Homogeneous Time Resolved Fluorescence (HTRF).
NCGC Assay Protocol Summary: Homogeneous Time Resolved Fluorescence (HTRF) cAMP Assay. HEK 293 cells stably transfected with a vector containing the LH receptor and maintained under hygromycin selection were obtained from the laboratory of Dr. Marvin Gershengorn. Compounds were assayed using a HTRF cAMP detection kit (Cisbio) on the LH receptor transfected cell line. Briefly, 750 cells were plated in 2.5 ul/well of complete media (DMEM containing 10 % FCS, and 100 uM RO 20-1724) in 1536 well solid bottom white plates and 23 nl/well compound in DMSO solution or controls was added. Following 30 minute incubation at room temperature, 2.5 ul/well of labeled d2 cAMP and 2.5 ul/well of anti-cAMP antibody (both diluted 1:20 in lysis buffer) were added to each well using a flying reagent dispenser (Aurora Discovery, San Diego) . Plates were measured using the Envision plate reader (PerkinElmer, Boston, MA) with excitation at 330 nm and emissions of 615 nm and 660 nm. Keywords: Luteinizing hormone LH, Thyroid-stimulating hormone TSH, TSHR, TSHR agonist, quantitative high throughput screening, qHTS, HTS, probe identification, CNG, cAMP, cyclic nucleotide gated ion channel PubChem

| SMILES | outcome |
| --- | --- |
| CCn1c(=O)c(C(=O)CN2CCCc3ccccc32)c(N)n(Cc2ccccc2)c1=O | inactive |
| O=C1CC(c2ccco2)CC2=C1C(c1ccccc1)n1nc(C(F)(F)F)nc1N2 (configuration not stated) | inactive |
| O=C(COC(=O)C12CC3CC(CC(Br)(C3)C1)C2)NCc1ccco1 | inactive |
| O=C1CC(c2ccccc2)CC2=C1C(c1ccco1)n1nc(C(F)(F)F)nc1N2 (configuration not stated) | inactive |
| COc1ccc(C2Nc3ccccc3C(=O)N2Cc2ccco2)cc1COc1ccc(NC(C)=O)cc1 (configuration not stated) | inactive |
| O=C(COC(=O)C12CC3CC(CC(Cl)(C3)C1)C2)NCc1ccco1 | inactive |
| O=C1C2C3CCCC3=C3CCCC3C2C(=O)N1c1ccc(Cl)cc1 (configuration not stated) | inactive |
| CC(NC(=O)COC(=O)c1ccco1)C12CC3CC(CC(C3)C1)C2 (configuration not stated) | inactive |
| NC(=O)c1nsc(C(=O)N(CC(=O)NC2CCCC2)Cc2ccc3c(c2)OCO3)c1N | inactive |
| O=c1c2c(-c3ccccc3)csc2ncn1/N=C/c1cn(-c2ccccc2)nc1-c1cccs1 | inactive |
| O=C(COC(=O)C12CC3CC(CC(C3)C1)C2)NCc1ccco1 | inactive |
| COc1ccc(C(=O)N(Cc2ccco2)Cc2cccs2)cc1 | inactive |
| COc1ccc(C(=O)N(Cc2ccco2)Cc2cccs2)c(O)c1 | inactive |
| O=C1C2C3CCCC3=C3CCCC3C2C(=O)N1c1cccc(Cl)c1 (configuration not stated) | inactive |
| COc1ccc(C2Nc3ccccc3C(=O)N2Cc2ccco2)cc1COc1ccc([N+](=O)[O-])cc1 (configuration not stated) | inactive |
| Cc1nn(-c2ccccc2)c(N2CCCC2)c1/C=N/n1cnc2scc(-c3ccccc3)c2c1=O | inactive |
| O=C1C2C3CCCC3=C3CCCC3C2C(=O)N1c1ccccc1Cl (configuration not stated) | inactive |
| O=C(COC(=O)C12CC3CC(CC(O)(C3)C1)C2)NCc1ccco1 | inactive |
| COc1ccc(C2Nc3cccc(O)c3C(=O)N2Cc2ccccc2)cc1COc1ccc(NC(C)=O)cc1 (configuration not stated) | inactive |
| Cc1sc2ncn(/N=C/c3cn(-c4ccccc4)nc3-c3ccccc3)c(=O)c2c1C | inactive |
| NC(=O)c1nsc(C(=O)N(CC(=O)NCc2ccc3c(c2)OCO3)C2CCCCC2)c1N | inactive |
| O=C1C2C3CCCC3=C3CCCC3C2C(=O)N1c1ccc(F)cc1 (configuration not stated) | inactive |
| NC(=O)c1nsc(C(=O)N(CC(=O)NCc2ccc3c(c2)OCO3)C2CCCC2)c1N | inactive |
| O=C(COC(=O)C12CC3CC(CC(C3)C1)C2)NCC1CCCO1 (configuration not stated) | inactive |
| COc1ccc(C2Nc3ccccc3C(=O)N2Cc2ccco2)cc1COc1c(C)cccc1C (configuration not stated) | inactive |
| COc1cc(OC)cc(C(=O)N(Cc2ccco2)Cc2cccs2)c1 | inactive |
| COc1cc(OC)c(C(=O)N(Cc2ccco2)Cc2cccs2)cc1OC | inactive |

— PubChem BioAssay AID1402 (National Center for Advancing Translational Sciences (NCATS), 2008)
